# Only some compounds are listed: those with a hit (about 1.7% of all), similar ones and a draw of the others.
# RGS4 inh – inhibitors of human regulator of G protein signaling 4. P49798. Transcreener GDP fluorescence polarization, RGS4-accelerated GTP hydrolysis. Potency, µM (doses to about 114 µM), for the others: at the highest dose activity change, negative = inhibition, usual class: inhibitors. hit rate 0.039% among 390,000; also: % is scaled to controls: 0 for no effect and ±100 for the full control effect; nearly all actives have a fitted effect of over 75% in size
#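 MLSMR compounds (23 nl, pin-transferred) preincubated 10 min at room temperature with a 500nM (2x) first reagent, then RGS4 at 900nM (2x) plus Transcreener GDP mix added; fluorescence polarization (620/688 nm) read before and after 90 min at 30 °C.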
# GLP-1R inv ag – acts as inverse agonist at human GLP-1 receptor; P43220; HEK293 GLP-1R CRE-luciferase, luminescence, 24 h; GLP-1R form is constitutively active; Potency, µM (series often up to 38.3 µM), for inactives: at the top dose activity change, negative = inhibition, actives largely listed as inhibitors; hit rate 1.6% among 410,000; AID 624417; also: % is scaled to controls: 0 for no effect and ±100 for the full control effect; nearly all actives have a fitted effect of over 55% in size
#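 Seeding at 200 cells/uL, 12 h culture, 24 hr compound treatment, then luciferase reagent and a luminescence read; cells are HEK293 stably expressing a constitutively active GLP-1R plus cAMP-responsive luciferase.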
# PTHR1 agonist – agonists of human PTHR1 parathyroid hormone receptor; Q03431; HEK293 GP2 PTHR1 cells, GloSensor cAMP luminescence, 1 h; Potency, µM (doses to about 115 µM), inactives show at the highest dose activation, actives largely listed as activators; hit rate 0.075% among 410,000; AID 743266; also: nearly all actives have a fitted effect of over 55% in size
# Target sequence (Q03431 whole entry, looked up): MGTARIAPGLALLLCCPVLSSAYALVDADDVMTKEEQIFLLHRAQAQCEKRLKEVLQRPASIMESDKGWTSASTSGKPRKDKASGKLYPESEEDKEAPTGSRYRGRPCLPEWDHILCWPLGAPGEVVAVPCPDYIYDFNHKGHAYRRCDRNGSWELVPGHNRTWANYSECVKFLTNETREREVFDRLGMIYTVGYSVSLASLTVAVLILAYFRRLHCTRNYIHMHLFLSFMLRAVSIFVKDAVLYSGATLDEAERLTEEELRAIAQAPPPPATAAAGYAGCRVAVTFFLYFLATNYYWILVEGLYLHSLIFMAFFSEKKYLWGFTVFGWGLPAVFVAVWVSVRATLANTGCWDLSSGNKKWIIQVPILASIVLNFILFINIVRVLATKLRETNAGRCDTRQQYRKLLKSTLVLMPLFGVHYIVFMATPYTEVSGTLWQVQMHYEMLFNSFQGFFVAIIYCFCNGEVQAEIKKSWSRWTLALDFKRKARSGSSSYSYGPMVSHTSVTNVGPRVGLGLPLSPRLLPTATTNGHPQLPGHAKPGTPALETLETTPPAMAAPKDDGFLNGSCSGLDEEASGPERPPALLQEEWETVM
#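 HEK-293-derived GP2 cells expressing PTHR1 and a GloSensor cAMP reporter, 3,000/well, plated overnight, given luciferin plus IBMX (each 0.5 mM as added) for 1 h at 37 °C, then compound for 1 h at 37 °C. Luminescence was read after 15 min at room temperature.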
# GLP1R cytotox – cytotoxicity counter-screen for GLP-1 receptor inverse agonists | HEK293 cAMP-luciferase reporter cells, luminescence, 24 h | Potency, µM (highest dose often 38.3 µM), for inactives: at the top dose activity change, negative = inhibition, actives largely listed as inhibitors | hit rate 0.13% among 410,000 | AID 624418;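 also: loss of luciferase light is scored as toxicity; % is scaled to controls: 0 for no effect and ±100 for the full control effect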
#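 Luminescence readout: signal drop marks cytotoxicity. Plated cells grew 12 h at 37 °C, 5% CO2, received 23 nL compound for 24 h, then got luciferase reagent, read after 12 min at RT.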
# GLP1R ag – GLP-1 receptor (human) agonism. HEK293 GLP-1R CRE-luciferase, luminescence, 4-6 h; cells express a hypersensitive GLP-1R form. hit rate 0.007% among 380,000. Potency, µM (doses to about 45.6 µM), inactives show at the top dose activation, most hits filed as activators. P43220; also: % of control where 0% means no effect
# * marks the source's active call; other numbers are inactive results; i = inactive; u = inconclusive; x = not tested or not shown; ! = not active in a repeat; [ ] = dose if it differs, or a comment. Calls follow the shape of the dose curve; as a rule, active = well fitted curve in the direction sought with a large enough effect; inconclusive = small, poorly fitted or top-dose-only effect, or another doubt; inactive = no such curve, though single readings can be large; an effect the other way counts as inactive or inconclusive. Potency is read from the fitted curve at half-maximal effect.
SMILES,RGS4 inh,GLP-1R inv ag,PTHR1 agonist,GLP1R cytotox,GLP1R ag
N#Cc1ccc(Cn2cc(C=O)c3ccccc32)cc1,1%,7.1µM*,-25%,-5%,1%
Cc1c(C(=O)NCc2cccc(C(F)(F)F)c2)sc(=O)n1Cc1ccc(C(=O)N(C)C)cc1,x,-7%,-82%,3%,9%
COC(=O)C1=C(c2ccccc2OCc2ccccc2)C[C@@H]2CC[C@H]1N2C(=O)NCc1ccc(N(C)C)cc1,13%,u,i,4%,-2%
CCCCn1c(=N)n(CC(O)COc2ccccc2)c2ccccc21 (configuration not stated),-16%,8.9µM*,-14%,u,2%
O=C(CCl)Nc1cc(S(=O)(=O)N2CCCCCC2)ccc1Cl,-22%,u,-19%,11µM*,-5%
CCCCCCC[n+]1ccc(-c2cc[n+](CCCCCCC)cc2)cc1,-3%,-27%,-22%,-10%,1%
C[C@@H]1CN([C@H](C)CO)C(=O)c2c(c3ccccc3n2C)-c2ccccc2CO[C@H]1CN(C)Cc1ccc(C(F)(F)F)cc1,x,5µM*,-25%,u,-3%
Cc1cccc(NP(=O)(Oc2ccccc2F)Oc2ccccc2F)c1,1%,11µM*,-3%,u,-17%
CCc1cccc(NC(=O)c2ccc(NC(=O)N3CCSc4ncccc43)cc2)c1,22%,-6%,-32%,-10%,x
CC1=C(N2CC2)C(=O)C(CO)=C(N2CC2)C1=O,-46%,u,i,0.79µM*,-37%
N#Cc1ccccc1Cn1cc(/C=C/[N+](=O)[O-])c2ccccc21,u,u,-37%,u,-7%
CNC(=O)/C(C#N)=C/c1c(N2CCCCCC2)nc2ccccn2c1=O,0%,66%,i,121%,7%
CC1(O)CCC2C3CCC4=CC(=O)CCC4(C)C3(F)C(O)CC21C (configuration not stated),x,x,x,x,10%
CCC(=O)c1ccc2c(c1)N(CCCN(C)C)c1ccccc1S2,-9%[56.9 µM],11µM*,i,u,16%
O=C1C2C3CCC(C3)C2C(=O)N1c1ccc(OS(=O)(=O)c2ccccc2)cc1 (configuration not stated),22%,3.2µM*,-92%,-4%,10%
Oc1ccc(N=Nc2nc(-c3ccccc3)c(-c3ccccc3)[nH]2)cc1,11%,5.6µM*,i,10µM*,-1%
Cc1sc2ncnc(N3CCC(C(=O)NCC(=O)Nc4ccc(F)c(F)c4)CC3)c2c1C,12%,u,-47%,u,-8%
COC(=O)C1=C(c2ccc(F)cc2OCc2ccccc2)C[C@@H]2CC[C@H]1N2C(=O)NCc1cccc(C(F)(F)F)c1,-16%,5.6µM*,-14%,1%,8%
CC(C)(C)OC(=O)[C@H](Cc1ccccc1)NC(=O)c1nc[nH]c1C(=O)NC1CCN(C(=O)OC(C)(C)C)CC1,-11%,10µM*,-49%,u,-4%
COC(=O)C1=C(c2ccc(F)cc2OCc2ccccc2)C[C@@H]2CC[C@H]1N2C(=O)NCCOc1ccccc1,-25%,u,-3%,0%,3%
CCCCCn1c(N)c(C(=O)NCCN2CCOCC2)c2nc3ccccc3nc21,-42%,u,4%,i,-27%
O=C(Nc1ccc(Br)cc1)c1ccc(F)c(S(=O)(=O)N2CCCc3ccccc32)c1,10%,3.2µM*,-12%,-10%,x
N[C@@H](Cn1oc(=O)[nH]c1=O)C(=O)O,u,16%,i,4%,0%
COc1ccc(N2C(=O)CS(=O)C(c3ccccc3)C2=O)cc1 (configuration not stated),u,-3%,-13%,-16%,5%
NCCc1cc(O)c(O)cc1O,u,1%,-6%,-5%,-4%
SMILES,RGS4 inh,GLP-1R inv ag,PTHR1 agonist,GLP1R cytotox,GLP1R ag
O=C(Nc1cc(Sc2nc3ccccc3s2)cc([N+](=O)[O-])c1)c1ccccc1,-16%,u,-35%,u,-4%
CS(=O)(=O)c1ccc(C(=O)OCC(=O)NCc2cccs2)cc1[N+](=O)[O-],9%,u,-6%,u,-23%
COC(=O)C1=C(c2ccc(OCc3ccccc3)cc2)C[C@@H]2CC[C@H]1N2C(=O)NC1CCN(Cc2ccccc2)CC1,-6%,7.9µM*,-8%,u,7%
COC(=O)C1=C(c2ccc(OC(F)(F)F)cc2)C[C@@H]2CC[C@H]1N2C(=O)NC1CCCCC1,25%,13µM*,i,9%,2%
CC1CN(c2nc(-c3ccc(Br)cc3)nnc2-c2ccccc2)CC(C)N1 (configuration not stated),-9%,2.8µM*,i,u,5%
Nc1cccc(Nc2nc(OC(C(F)(F)F)C(F)(F)F)nc(OC(C(F)(F)F)C(F)(F)F)n2)c1,-24%,4.5µM*,-30%[57.5 µM],u,-26%
O=C(O)c1cc[c]([Hg][Cl])cc1,6.7µM*!,13%,-20%,-3%,6%
Cc1ccc(N2C(=O)c3[nH]nc(-c4ccc(Cl)cc4)c3C2c2ccc(F)cc2)cc1 (configuration not stated),4%,u,-18%,u,-6%
Cc1ccc(-c2c(C)n3c4c(=O)n(C)c(=O)n(C)c4nc3n2CCO)cc1,-19%,-26%,-50%,2%,x
CCOC(=O)C1CCCN(S(=O)(=O)c2ccc3c4c(cccc24)C(=O)N3CC)C1 (configuration not stated),16%,12%,-33%,137%,22%
CC12CC(c3ccccc3O1)N(C(=O)c1ccco1)C(=S)N2c1ccc(F)cc1 (configuration not stated),-28%,10µM*,u,u,-7%
CCOc1cccc(CNCCc2c(C)[nH]c3ccc(OC(F)(F)F)cc23)c1O,-22%,5µM*,-41%,u,-6%
O=C(N/N=C/c1ccncc1)c1ccccc1OCc1ccc(Br)cc1,-2%,u,-10%,u,12%
Cc1ccc(Cl)cc1N1CCN(C(=O)C2CCN(S(=O)(=O)c3ccc4c(c3)oc(=O)n4C)CC2)CC1,18%,u,i,2%,x
Cc1cc(OC(=O)N(C)C)nc(SCc2c(Cl)cccc2Cl)n1,-6%,10µM*,-95%,1%,6%
CCCCC[C@@H]1CCCCC[C@@H](O)C[C@@H](O)[C@H](O)/C=C/C(=O)O1,x,-5%,-14%,2%,1%
Brc1ccc2c(c1)C(OC1CN3CCC1CC3)c1ccccc1CS2 (configuration not stated),-46%,u,i,10µM*,-43%
NC(Cc1cc(O)c(O)cc1O)C(=O)O (configuration not stated),3µM*,x,x,x,x
COc1ccc(CCNC(=O)c2cnc3sc(N4CCCCCC4)nn3c2=O)cc1,0%,-6%,-84%,5%,x
COC(=O)C1=C(c2ccc(F)cc2OCc2ccccc2)C[C@@H]2CC[C@H]1N2C(=O)NCc1ccc(N(C)C)cc1,23%,10µM*,-41%,3%,1%

# Bioassay records (PubChem)
